A short description of experiment [1]: AP1 Signaling Pathway (AID 357). Further: on the % scale 0 is the no-effect control and ±100 the full control effect. Conditions: ME-180 AP-1-bla reporter, EGF-induced, beta-lactamase ratio, 5 h; at 17.2 µM (top of the series) unless noted. The procedure, abridged: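 ME-180 cells with beta-lactamase reporter under AP-1 response element, stimulated with EC50 EGF; compounds tested in titration series, 5 h at 37 °C. CCF4 substrate added 2.5 h at room temperature; 460/530 nm emission ratio gave %activity and AC50.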

A short description of experiment [2]: NFAT Signaling Pathway (AID 444).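 Further: carbachol stimulus at about its EC50 of 1 µM final; on the % scale 0 is the no-effect control and ±100 the full control effect.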 Conditions: Jurkat NFAT-bla M1, carbachol, beta-lactamase ratio, 5 h; at 17.2 µM (top of the series) unless noted. The procedure, abridged: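 Jurkat cells with NFAT-driven β-lactamase reporter and co-expressed M1 receptor, stimulated with carbachol (final 1 uM, ~EC50), compound titration, 5 h at 37 °C. CCF4 loaded 1 h at RT; 460/530 nm ratio gave %activity and AC50.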

The nature of experiment [3]: Stat Signaling Pathway (AID 446).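 Further: ME-180 cervical cancer cells given 40 pM IL-6 alongside compound; SIE-controlled beta-lactamase reporter measured as 460/530 nm FRET emission ratio; on the % scale 0 is the no-effect control and ±100 the full control effect.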 As to conditions: ME-180 SIE beta-lactamase reporter, IL-6 stimulated, 5 h; at 17.2 µM (top of the series) unless noted. In outline:
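FRET read-out (405 nm excitation, 460/530 nm emission) of a beta-lactamase reporter under a STAT-inducible element in ME-180 cervical carcinoma cells. Cells with compound receive 40 pM IL-6 for 5 h. Values are normalised to AC90 stimulation and AC90 JAK-inhibitor controls.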

The target in experiment [4] is Glucocorticoid receptor (Homo sapiens) (UniProt P04150). As to the kind of experiment: GR-GFP Redistribution (AID 450;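 active means compounds whose dose series gives a full or clear partial fitted curve of increased nuclear translocation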; further: potency means the concentration at half of the fitted maximal effect).
A short description of experiment [5]: qHTS Assay for Identification of Small Molecule Agonists for Hypoxia Response Element Signaling Pathway (AID 914; active means well fitted activation curve with a large enough effect in the signal ratio, with a control signal flat, not every such curve was filed as active; the % refers to the signal ratio; further: % of control where 0% means no effect). Conditions: ME-180 (cervical carcinoma) HRE-bla reporter, beta-lactamase ratio, CoCl2, 17 h; activation: stronger effect = higher value. In outline: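 Read-out: CCF4 FRET ratio of 460nm to 530nm emission (excitation 405nm) after 2.5 hours at room temperature, taken from HRE-bla ME-180 cells that had been exposed to compound and EC50 CoCl2 for 17 hours.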
In general terms: Quantitative high-throughput screening tests each substance at several concentrations.

In experiment [6] the target is 3',5'-cyclic-AMP phosphodiesterase 4B (Homo sapiens) (UniProt Q07343). As to the kind of experiment: qHTS Assay for Inhibitors of PDE-IV (AID 607; active means well fitted activation curve with a large enough effect in the main read-out, with a control signal flat, not every such curve was filed as active; further: % of control where 0% means no effect). The procedure, abridged: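 Cell-based read-out of cAMP via a modified cyclic nucleotide-gated channel and membrane potential dye (535/590 nm) in HEK293 cells expressing PDE4 endogenously. Compounds tested up to 22.9 uM final; 100 uM RO 20-1724 reference.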

Experiment [7] concerns the target Guanine nucleotide-binding protein G(i) subunit alpha-1 (Homo sapiens) (UniProt P63096). As to the kind of experiment: qHTS Assay for Inhibitors of RGS12 GoLoco Motif Activity (Green Fluorophore) (AID 879; active means well fitted curve in the direction sought with a large enough effect; an effect the other way counts as inactive or inconclusive;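 further: 0% = labeled peptide with Gαi1 and full inhibition = labeled peptide alone without protein; negative values mean loss of peptide binding seen as reduced polarization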). The procedure, abridged: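 A drop in FITC polarization marked displacement of the FITC-tagged RGS12 GoLoco peptide (10 nM) from Gαi1 (50 nM). Compounds were incubated 10 min at room temperature in Tris pH 7.5 buffer containing 150 mM NaCl, 0.1 mM GDP and 0.05% NP40; unlabeled peptide titration served as control.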

Experiment [8] can be described thus: qHTS Assay for Identification of Small Molecule Agonists for Thrombopoietin (TPO) Signaling Pathway (AID 917; active means well fitted curve in the direction sought with a large enough effect; an effect the other way counts as inactive or inconclusive; further: on the % scale 0 is the no-effect control and ±100 the full control effect). The procedure, abridged: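 Human TPO receptor–transfected Ba/F3 cells (murine, IL-3-dependent) in IL-3-deficient medium; compounds plus TPO at EC50, 26 pM final; 24 hrs, 37 C; GpIIb-luciferase luminescence after 10 min RT detection.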
Experiment [9] deals with Pyruvate kinase (Leishmania mexicana) (UniProt Q27686). As to the kind of experiment: qHTS Validation Assay for Inhibitors of Leishmania Mexicana Pyruvate Kinase (AID 945; active means well fitted curve in the direction sought with a large enough effect; an effect the other way counts as inactive or inconclusive;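 further: 0% = DMSO only neutral control wells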). In outline:
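Substrate mix (0.5 mM PEP, 0.1 mM ADP, 7 mM MgCl2, 50 mM KCl, pH 7.2 imidazole) received compound by pin tool, then 0.2 nM LmPYK E451W. After 1 h at room temperature, PKLight was added and luminescence measured.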

The target of experiment [10] is Pyruvate kinase PKM (Homo sapiens) (UniProt P14618). As to the kind of experiment: qHTS Assay for Activators of Human Muscle Pyruvate Kinase (AID 954; active means well fitted curve in the direction sought with a large enough effect, not every such curve was filed as active;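 further: 0% = uninhibited enzyme and -100% = no enzyme or full thiadiazolimine inhibition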). The procedure, abridged: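 ATP production by PKM2 detected via luciferase luminescence after 1 h room-temperature reaction (0.1 nM enzyme, PEP at Km 0.5 mM, ADP 0.1 mM, pH 7.2 imidazole buffer). Inhibition scaled to no-enzyme control; activation referenced to 0.3 nM enzyme wells.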

For experiment [11], the target named is Alpha-galactosidase A (Homo sapiens) (UniProt P06280). As to the kind of experiment: Counterscreen for Glucocerebrosidase Inhibitors: qHTS Assay for Human alpha-Galactosidase at pH 4.5 (AID 992; active means well fitted curve in the direction sought with a large enough effect; an effect the other way counts as inactive or inconclusive; further: 0% is about no effect). In outline: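 Fluorogenic 1536-well qHTS at pH 4.5 (citrate, Tween-20): 2 nM enzyme, 80 uM 4-MU-alpha-galactoside, 20 min room temperature, NaOH/glycine stop. Titration 0.7 nM to 77 uM, data normalized to no-enzyme and full-activity controls, Hill-fitted AC50.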
Background: The purpose of a counterscreen is to sort out artefacts and off-target activity.

The target in experiment [12] is alpha-glucosidase (Oryza sativa, rice) (UniProt Q653V4). The experiment is described as follows: Counterscreen for Glucocerebrosidase Inhibitors: qHTS Assay for Rice alpha-Glucosidase at pH 5.0 (AID 997; active means well fitted curve in the direction sought with a large enough effect; an effect the other way counts as inactive or inconclusive;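 further: 0% = full activity with enzyme and -100% = basal without enzyme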). In outline: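 Endpoint fluorogenic assay at pH 5.0: compounds (0.7 nM to 77 uM) titrated against 4 nM rice enzyme and 400 uM 4-MU-alpha-glucoside for 20 min at room temperature; NaOH/glycine stop, read ex 365/em 440 nm, Hill-fitted AC50.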

The target of experiment [13] is Mitogen-activated protein kinase 10 (Mus musculus) (UniProt Q61831). As to the kind of experiment: JNK3 AlphaScreen Assay (AID 530). The procedure, abridged:
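HepG2 lysate (IL-1b/TNFa pre-activated) + biotin-GST-cJun 1-79 + anti-pSer73 cJun; cpd titration, 15 min RT; ATP 10 uM start; Tris pH 7.6, MgCl2, DTT, vanadate; beads in EDTA buffer; AlphaScreen.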
(Alpha assays give light when donor and acceptor beads are brought close together.)

Experiment [14] deals with ATP-dependent 6-phosphofructokinase (Trypanosoma brucei brucei) (UniProt O15648). As to the kind of experiment: qHTS Assay to Find Inhibitors of T. brucei phosphofructokinase: hit validation (AID 492961; active means well fitted curve in the direction sought with a large enough effect; an effect the other way counts as inactive or inconclusive). In outline: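 Inhibition of parasite PFK is measured as reduced ADP formation, quantified via luciferase after ATP depletion. Assay used 0.1 mM ATP, 0.5 mM F6P, 1.25 nM enzyme, 45 min incubation.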

Experiment [15] has as its target Ubiquitin carboxyl-terminal hydrolase 1 (Homo sapiens) (UniProt O94782). The experiment is described as follows: Inhibitors of USP1/UAF1: Pilot qHTS (AID 504865; active means well fitted curve in the direction sought with a large enough effect; an effect the other way counts as inactive or inconclusive;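 further: rhodamine fluorescence freed from ubiquitin-rhodamine substrate followed over time; top concentration of the series differs between compounds; on the % scale 0 is the no-effect control and ±100 the full control effect; nearly all actives have a fitted effect of over 35% in size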). In outline:
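Enzyme-free wells gave the negative control, while test wells held 1nM USP1/UAF1 preincubated with compound for 15 min at room temperature. Ub-Rho at 150nM final started the reaction, and fluorescence at 480/540 nm was recorded kinetically.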

The target of experiment [16] is Luciferin 4-monooxygenase (Photinus pyralis) (UniProt P08659). The experiment is described as follows: Biochemical firefly luciferase enzyme assay for NPC (AID 624030; active means well fitted curve in the direction sought with a large enough effect; an effect the other way counts as inactive or inconclusive;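 further: purified P. pyralis luciferase at 10 nM with luciferin and ATP substrate; 0% = DMSO and -100% = full luciferase inhibition by PTC124 control; nearly all actives have a fitted effect of over 70% in size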). In outline:
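Purified P. pyralis luciferase at 10 nM in 50 mM Tris Acetate (final), luminescence read within 5 minutes of enzyme addition to compounds. Activity normalised to PTC124 versus DMSO; concentration-response curves classed by r2, magnitude and activity.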

Experiment [17] is described as follows: S16 Schwann cell viability assay (CellTiter-Glo assay) (AID 624031; active means well fitted curve in the direction sought with a large enough effect; an effect the other way counts as inactive or inconclusive;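 further: cellular ATP luminescence as a viability measure; plate controls were DMSO-treated cells for no effect and cell-free wells for full effect; nearly all actives have a fitted effect of over 70% in size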). The procedure, abridged:
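Luminescent ATP read-out (CellTiter-Glo) after 24 h compound exposure of native S16 rat Schwann cells at 37 °C. Signals were normalized between cell-free wells and DMSO-treated cells, set as 0% activity.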

Experiment [18] in a line: S16 Schwann cell PMP22 intronic element firefly luciferase assay (AID 624032; active means well fitted curve in the direction sought with a large enough effect; an effect the other way counts as inactive or inconclusive;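 further: plate controls were DMSO for no effect and PTC124 positive control mean for full effect; nearly all actives have a fitted effect of over 30% in size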). The procedure, abridged:
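Rat S16 Schwann cells stably carrying firefly luciferase driven by a PMP22 intronic element, in 10% FBS, treated 24 h at 37 C. ONE-Glo luminescence normalized to PTC124 control and DMSO (0%); curves classed by r2, magnitude and activity.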

The nature of experiment [19]: S16 Schwann cell PMP22 intronic element beta-lactamase assay (AID 624044; calls by dose curve;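 further: 0% = DMSO and -100% = potassium clavulanate positive control; nearly all actives have a fitted effect of over 15% in size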). Conditions: S16 rat Schwann cells, PMP22 element beta-lactamase FRET, 24 h; ratio activity, negative = inhibition: at 38.3 µM (top of the series). In outline:
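Beta-lactamase reporter under a PMP22 intronic regulatory element in stable S16 rat Schwann cells; 24 h compound exposure. 460 nm blue signal normalized between DMSO (0%) and potassium clavulanate, with 535 nm FRET tracking viability; curves classed by r2 and response.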

Experiment [20] concerns ATS189. The experiment is described as follows: qHTS profiling for inhibitors of Plasmodium falciparum proliferation (AID 504749; active means well fitted curve in the direction sought with a large enough effect; an effect the other way counts as inactive or inconclusive; further: nearly all actives have a fitted effect of over 60% in size; further: potency means the concentration at half of the fitted maximal effect;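 on activity, negative = inhibition: 0% = DMSO vehicle and full inhibition = artemisinin control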). As to conditions: P. falciparum in erythrocytes, SYBR Green DNA, 72 h; series mostly up to 28.7 µM. In outline: (§1)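 SYBR Green fluorescence (ex 485 nm, em 535 nm) reports parasite DNA after 72 h compound exposure of infected red cells at 0.3% parasitemia, 2.5% hematocrit; signal normalized to 0.29 uM artemisinin and vehicle wells.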

The test system of experiment [21] is CP262. Described as above. Conditions: P. falciparum in erythrocytes, SYBR Green DNA, 72 h; series mostly up to 28.7 µM. The procedure, abridged: as §1
Experiment [22] has as its system CP297. Described as above. Conditions: P. falciparum in erythrocytes, SYBR Green DNA, 72 h; series mostly up to 28.7 µM. In outline: as §1
For experiment [23], the system named is CP335. The description is as above. Conditions: P. falciparum in erythrocytes, SYBR Green DNA, 72 h; series mostly up to 28.7 µM. The procedure, abridged: as §1
For experiment [24], the system named is Dd2. The description is as above. Conditions: P. falciparum in erythrocytes, SYBR Green DNA, 72 h; series mostly up to 28.7 µM. In outline:
as §1

Experiment [25] deals with TAB109. The experiment is described as above. Conditions: P. falciparum in erythrocytes, SYBR Green DNA, 72 h; series mostly up to 28.7 µM. In outline: as §1
For experiment [26], the system named is W2. Described as above. As to conditions: P. falciparum in erythrocytes, SYBR Green DNA, 72 h; series mostly up to 28.7 µM. The procedure, abridged: as §1

SMILES strings stand for the structures. Unmarked numbers belong to inactive results. Results filed as inconclusive are left out. The source made the active and inactive calls. Unless noted, the call rests on the fitted dose curve; in most records, active means well fitted curve in either direction with a large enough effect (not every such curve was filed as active); inconclusive means small, poorly fitted or top-dose-only effect, or another doubt; inactive means flat fitted curve, though single readings scatter. Some results are limits rather than exact numbers.

Sequence of Glucocorticoid receptor (Homo sapiens) (P04150 whole entry, looked up): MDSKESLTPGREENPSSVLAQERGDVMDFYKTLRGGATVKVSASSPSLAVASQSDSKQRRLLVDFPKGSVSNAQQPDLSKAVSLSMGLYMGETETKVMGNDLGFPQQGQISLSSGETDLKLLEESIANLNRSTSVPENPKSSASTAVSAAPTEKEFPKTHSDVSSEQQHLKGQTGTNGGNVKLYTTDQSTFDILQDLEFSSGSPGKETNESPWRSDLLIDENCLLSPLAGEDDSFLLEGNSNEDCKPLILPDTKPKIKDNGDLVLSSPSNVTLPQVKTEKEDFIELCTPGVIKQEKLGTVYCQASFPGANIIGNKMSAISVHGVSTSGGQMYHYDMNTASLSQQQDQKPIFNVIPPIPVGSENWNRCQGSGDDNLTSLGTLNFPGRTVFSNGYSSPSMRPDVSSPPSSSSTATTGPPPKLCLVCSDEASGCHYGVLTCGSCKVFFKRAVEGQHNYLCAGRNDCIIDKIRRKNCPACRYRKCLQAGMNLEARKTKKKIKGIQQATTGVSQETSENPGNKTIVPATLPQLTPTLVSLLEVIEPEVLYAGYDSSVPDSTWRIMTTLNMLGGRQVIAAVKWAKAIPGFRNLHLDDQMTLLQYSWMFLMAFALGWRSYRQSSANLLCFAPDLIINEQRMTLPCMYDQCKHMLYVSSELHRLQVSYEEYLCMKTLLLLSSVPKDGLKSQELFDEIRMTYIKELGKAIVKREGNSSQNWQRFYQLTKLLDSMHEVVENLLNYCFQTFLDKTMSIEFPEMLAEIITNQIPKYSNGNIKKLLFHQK
Sequence of 3',5'-cyclic-AMP phosphodiesterase 4B (Homo sapiens) (Q07343 whole entry, looked up): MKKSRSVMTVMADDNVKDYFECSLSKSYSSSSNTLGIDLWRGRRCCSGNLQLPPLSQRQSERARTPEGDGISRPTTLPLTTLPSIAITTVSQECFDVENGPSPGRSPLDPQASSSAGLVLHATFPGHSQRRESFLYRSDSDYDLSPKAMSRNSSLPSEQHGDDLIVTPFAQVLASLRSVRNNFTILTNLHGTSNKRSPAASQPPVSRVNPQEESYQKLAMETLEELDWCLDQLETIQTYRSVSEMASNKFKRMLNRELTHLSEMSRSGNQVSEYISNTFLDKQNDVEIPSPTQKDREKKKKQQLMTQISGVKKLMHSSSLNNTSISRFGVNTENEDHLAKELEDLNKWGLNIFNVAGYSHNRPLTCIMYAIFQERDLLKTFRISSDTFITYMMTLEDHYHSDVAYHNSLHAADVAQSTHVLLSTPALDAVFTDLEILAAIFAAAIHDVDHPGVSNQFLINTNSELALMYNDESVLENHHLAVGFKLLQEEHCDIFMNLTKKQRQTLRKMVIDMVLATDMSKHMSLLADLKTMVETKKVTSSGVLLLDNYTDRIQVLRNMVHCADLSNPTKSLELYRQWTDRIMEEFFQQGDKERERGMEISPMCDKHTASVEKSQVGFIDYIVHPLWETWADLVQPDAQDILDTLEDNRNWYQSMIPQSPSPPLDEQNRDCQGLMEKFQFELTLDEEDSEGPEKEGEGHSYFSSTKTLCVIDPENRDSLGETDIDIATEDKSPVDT
Sequence of Ubiquitin carboxyl-terminal hydrolase 1 (Homo sapiens) (O94782 whole entry, looked up): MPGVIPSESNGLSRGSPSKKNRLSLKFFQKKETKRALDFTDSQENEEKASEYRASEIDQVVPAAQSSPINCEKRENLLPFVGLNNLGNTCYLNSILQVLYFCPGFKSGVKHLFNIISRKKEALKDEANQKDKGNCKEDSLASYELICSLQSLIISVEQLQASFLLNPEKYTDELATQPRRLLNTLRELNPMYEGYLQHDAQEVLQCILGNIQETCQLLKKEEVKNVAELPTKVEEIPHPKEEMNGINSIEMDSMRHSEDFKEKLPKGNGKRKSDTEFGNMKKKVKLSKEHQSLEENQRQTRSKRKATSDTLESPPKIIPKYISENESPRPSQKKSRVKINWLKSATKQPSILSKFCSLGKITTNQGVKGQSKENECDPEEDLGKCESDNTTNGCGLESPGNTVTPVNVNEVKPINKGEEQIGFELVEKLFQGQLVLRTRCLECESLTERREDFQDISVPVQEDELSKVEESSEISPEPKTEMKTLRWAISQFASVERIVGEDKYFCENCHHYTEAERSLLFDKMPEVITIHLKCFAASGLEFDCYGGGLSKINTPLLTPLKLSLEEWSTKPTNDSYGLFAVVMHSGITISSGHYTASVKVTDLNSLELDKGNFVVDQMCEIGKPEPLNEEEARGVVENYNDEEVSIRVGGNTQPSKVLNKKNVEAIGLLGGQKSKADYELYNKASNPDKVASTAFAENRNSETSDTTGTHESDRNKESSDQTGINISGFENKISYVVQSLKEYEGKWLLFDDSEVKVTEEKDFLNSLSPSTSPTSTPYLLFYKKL
Sequence of Pyruvate kinase PKM (Homo sapiens) (P14618 whole entry, looked up): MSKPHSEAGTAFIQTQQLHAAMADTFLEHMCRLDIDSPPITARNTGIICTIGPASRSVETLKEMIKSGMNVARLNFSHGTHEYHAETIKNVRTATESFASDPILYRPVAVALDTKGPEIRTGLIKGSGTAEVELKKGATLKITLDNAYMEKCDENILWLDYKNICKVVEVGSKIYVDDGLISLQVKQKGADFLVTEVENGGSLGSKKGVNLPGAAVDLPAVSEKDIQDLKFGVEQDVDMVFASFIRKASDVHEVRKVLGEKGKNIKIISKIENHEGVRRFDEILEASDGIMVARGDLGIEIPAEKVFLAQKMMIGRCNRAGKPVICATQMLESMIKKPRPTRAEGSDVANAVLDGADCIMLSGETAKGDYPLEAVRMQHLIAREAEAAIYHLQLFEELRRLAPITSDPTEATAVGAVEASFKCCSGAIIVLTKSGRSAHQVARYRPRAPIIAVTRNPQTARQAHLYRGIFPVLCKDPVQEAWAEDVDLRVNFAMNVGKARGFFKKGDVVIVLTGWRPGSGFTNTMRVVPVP
Sequence of Alpha-galactosidase A (Homo sapiens) (P06280 whole entry, looked up): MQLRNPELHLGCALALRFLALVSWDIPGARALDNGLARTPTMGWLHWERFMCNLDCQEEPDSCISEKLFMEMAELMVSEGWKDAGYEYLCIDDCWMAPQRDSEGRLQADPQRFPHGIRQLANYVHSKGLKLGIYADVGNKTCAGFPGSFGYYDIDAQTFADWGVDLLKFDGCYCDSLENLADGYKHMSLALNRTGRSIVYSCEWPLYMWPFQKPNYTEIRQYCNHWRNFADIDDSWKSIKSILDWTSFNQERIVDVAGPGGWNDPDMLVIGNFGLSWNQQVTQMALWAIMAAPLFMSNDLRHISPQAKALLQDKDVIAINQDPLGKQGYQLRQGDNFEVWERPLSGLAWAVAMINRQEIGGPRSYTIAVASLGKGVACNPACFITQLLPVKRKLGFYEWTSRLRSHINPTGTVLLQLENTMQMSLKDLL
Sequence of Pyruvate kinase (Leishmania mexicana) (Q27686 2-499 E452W): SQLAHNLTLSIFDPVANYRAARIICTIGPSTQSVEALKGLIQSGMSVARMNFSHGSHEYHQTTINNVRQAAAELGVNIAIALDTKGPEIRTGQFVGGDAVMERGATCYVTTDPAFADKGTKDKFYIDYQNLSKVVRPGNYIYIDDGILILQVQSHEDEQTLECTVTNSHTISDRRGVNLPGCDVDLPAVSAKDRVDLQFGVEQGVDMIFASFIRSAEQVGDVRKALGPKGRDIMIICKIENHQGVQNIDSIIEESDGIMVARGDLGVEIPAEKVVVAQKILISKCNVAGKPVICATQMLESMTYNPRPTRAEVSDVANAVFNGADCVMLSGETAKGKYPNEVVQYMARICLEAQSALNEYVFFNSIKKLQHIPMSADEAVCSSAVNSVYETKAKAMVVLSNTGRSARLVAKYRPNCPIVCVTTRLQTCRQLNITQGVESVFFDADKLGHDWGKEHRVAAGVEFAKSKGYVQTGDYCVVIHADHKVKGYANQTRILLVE
Sequence of Guanine nucleotide-binding protein G(i) subunit alpha-1 (Homo sapiens) (P63096 whole entry, looked up): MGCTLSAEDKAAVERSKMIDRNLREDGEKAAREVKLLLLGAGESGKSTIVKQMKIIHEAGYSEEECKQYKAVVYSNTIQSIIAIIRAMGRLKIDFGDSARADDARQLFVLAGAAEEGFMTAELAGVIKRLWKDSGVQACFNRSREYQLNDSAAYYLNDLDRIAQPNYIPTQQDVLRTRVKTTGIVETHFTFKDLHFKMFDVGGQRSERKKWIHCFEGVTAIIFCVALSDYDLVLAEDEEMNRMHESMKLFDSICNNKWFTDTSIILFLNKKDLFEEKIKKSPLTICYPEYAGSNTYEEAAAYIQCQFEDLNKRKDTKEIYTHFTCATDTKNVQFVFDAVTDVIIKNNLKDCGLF
Sequence of Luciferin 4-monooxygenase (Photinus pyralis) (P08659 whole entry, looked up): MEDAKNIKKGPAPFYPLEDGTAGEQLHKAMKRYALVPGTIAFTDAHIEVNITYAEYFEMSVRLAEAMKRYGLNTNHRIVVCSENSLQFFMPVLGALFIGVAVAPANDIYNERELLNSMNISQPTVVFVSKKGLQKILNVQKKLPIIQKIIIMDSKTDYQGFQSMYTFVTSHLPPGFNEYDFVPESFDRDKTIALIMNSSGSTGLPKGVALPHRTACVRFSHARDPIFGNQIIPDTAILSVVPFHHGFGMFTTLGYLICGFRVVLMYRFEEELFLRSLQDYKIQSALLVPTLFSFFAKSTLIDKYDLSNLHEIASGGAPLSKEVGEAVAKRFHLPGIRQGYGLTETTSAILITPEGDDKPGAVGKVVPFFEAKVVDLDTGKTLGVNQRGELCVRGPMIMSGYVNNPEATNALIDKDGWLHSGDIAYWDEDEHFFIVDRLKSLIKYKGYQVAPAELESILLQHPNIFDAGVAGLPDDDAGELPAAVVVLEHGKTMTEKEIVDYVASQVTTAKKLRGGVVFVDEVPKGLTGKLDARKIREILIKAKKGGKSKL

As to `Cc1cccc(OCC(=O)NCC(=O)n2nc(C)cc2C)c1`, the activity change, negative = inhibition in experiment [1] was 2.67%; in experiment [2], 12.1%. The activity, negative = inhibition in [3] is 4.06%. Besides, the Potency in experiment [4] was more than 20600 nM. The activation in experiment [5] is 14.3%.
In the same order, the values of `Cc1cc(Cl)ccc1OCC(=O)OC(C)C(=O)N(C)C` (centres undefined) are 3.68%, 17.7%, -3.58%, more than 20600 nM and -0.0413%.
For the compound `c1ccc2c(c1)CCC[C@H]2C1=NCCN1`, the activity change, negative = inhibition in [1] was 4.49% [at 38 µM]; in experiment [2], -2.65% [at 38 µM]. Further, the activity, negative = inhibition in experiment [3] is 7.24% [at 38 µM]. Moreover, the Potency result in [6], in experiment [8] and in experiment [9] was “inactive” throughout. For the same compound, the compound was called inactive in [7], in [10], in experiment [11] and in experiment [12].
Turning to `COc1ccc(CCn2c(C)ccc2C)cc1OC`, the activity change, negative = inhibition in experiment [1] is -3.97%; in experiment [2] it was -16.3%. Also, the activity, negative = inhibition in [3] is -7.94%. The Potency in experiment [4] was more than 20600 nM. For the same compound, the activation in experiment [5] is -9.87%.
Turning to `CCC[C@H]1C[C@H](C(=O)N[C@@H]([C@H]2O[C@@H](SC)[C@@H](O)[C@@H](O)[C@@H]2O)[C@H](C)Cl)N(C)C1`, the activity change, negative = inhibition in experiment [1] was -4.04%; in [2], 0.269%. Besides, in experiment [3], the activity, negative = inhibition was 1.36%. Besides, the Potency entry in [13], in experiment [6], in experiment [14], in [15], in experiment [16] and in [17] was “inactive” throughout. Besides, the Potency entry in experiment [18], in experiment [19] and in experiment [20] was “inactive” each time. Moreover, the Potency in experiment [21] was 15.1 nM (active); in [22], 60.1 nM (active); in experiment [23] it was 60.1 nM (active); in experiment [24], 44.7 nM (active); in experiment [25], 31.6 nM (active); in experiment [26], 42.6 nM (active).
On to `O=C(NC[C@@H]1CCCCN1)c1cc(OCC(F)(F)F)ccc1OCC(F)(F)F`, for which the activity change, negative = inhibition was -1.96% in [1] and -7.71% in experiment [2]. The activity, negative = inhibition in [3] is 4.72%. Moreover, the Potency result in experiment [13], in experiment [6] and in [15] was “inactive” in each case.
As for `Cc1ccc(-c2n[nH]c(=O)c3ccccc23)cc1S(=O)(=O)NCCN1CCOCC1`, the activity change, negative = inhibition in experiment [1] is 1.31%; in experiment [2], -9.43%. In addition, the activity, negative = inhibition in [3] was 1.81%. In addition, the Potency in experiment [4] was more than 20600 nM. The activation in experiment [5] is -17.3%.
